DRD3 antagonist: blocks the human D3 dopamine receptor; D3R cells, DiscoveRx beta-arrestin luminescence, antagonist mode; hits give low values; 2.5% of 360,000 active; max response, negative = inhibition, %; P35462; AID 652054; in the data active means max response below about -50%; inconclusive means no clear call, values can overlap the other calls
Target sequence (P35462 whole entry, looked up): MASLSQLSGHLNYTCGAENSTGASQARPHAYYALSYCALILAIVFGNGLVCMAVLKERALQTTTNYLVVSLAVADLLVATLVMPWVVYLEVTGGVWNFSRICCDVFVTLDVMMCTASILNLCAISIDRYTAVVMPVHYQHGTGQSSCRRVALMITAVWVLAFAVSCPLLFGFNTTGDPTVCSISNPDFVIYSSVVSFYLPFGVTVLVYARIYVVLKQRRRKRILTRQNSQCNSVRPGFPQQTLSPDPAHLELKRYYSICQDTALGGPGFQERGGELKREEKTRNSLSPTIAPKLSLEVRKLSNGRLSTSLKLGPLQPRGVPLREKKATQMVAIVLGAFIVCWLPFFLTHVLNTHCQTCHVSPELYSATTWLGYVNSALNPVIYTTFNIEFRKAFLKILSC
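Cells plated overnight at 1500 cells/well, then exposed to library compounds with dopamine controls for 90 minutes at 37 degrees C. DiscoveRx reagent added for 30–60 minutes at room temperature; luminescence read, quantitative HTS format.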
D3 ag: agonists of human D3 dopamine receptor; P35462; D3R DiscoveRx beta-arrestin cells, luminescence, 90 min; max activation, %; 0.58% of 410,000 active; in the data active means max activation above about 30%
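Agonist mode: compounds and dopamine controls were applied to plated cells for 90 min at 37 degrees C after an overnight attachment at 1500 cells/well. Luminescent read-out followed 30 - 60 minutes at room temperature with DiscoveRx detection reagent.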
GLP1R inv ag: inverse agonists of human GLP-1 receptor. P43220. AID 624417. 1.6% of 410,000 active. Potency, µM (doses to about 38.3 µM), hits mostly inhibitors. HEK293 GLP-1R CRE-luciferase, luminescence, 24 h; GLP-1R form is constitutively active; further: nearly all actives have a fitted effect of over 55% in size
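qHTS in 1536-well format: reporter HEK293 cells expressing constitutive GLP-1R activity in DMEM + 10% Nu serum, 24 hr with compounds at 37 deg C, luminescence read after 12 min with detection reagent.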
GLP-1R agonist: agonists of human GLP-1 receptor; HEK293 GLP-1R CRE-luciferase, luminescence, 4-6 h; cells express a hypersensitive GLP-1R form; P43220; Potency, µM (doses to about 45.6 µM), most hits filed as activators; 0.007% of 380,000 active
A number is an active result; n = inactive; u = inconclusive; x = no result shown. In the library only some 4.3% were active in any assay of this set; here they are far more common. Unless noted, the call rests on the fitted dose curve; in most records, active means well fitted curve in the direction sought with a large enough effect; inconclusive means small, poorly fitted or top-dose-only effect, or another doubt; inactive means no such curve, though single readings can be large; an effect the other way counts as inactive or inconclusive.

SMILES	DRD3 antagonist	D3 ag	GLP1R inv ag	GLP-1R agonist
O=C(Cn1cc(C(=O)C2CC2)c2ccccc21)NCc1ccc2c(c1)OCO2	n	n	6.31µM	n
O=C(O)CCCCCN1C(=O)/C(=C\c2ccc(-c3ccc(Cl)cc3)o2)SC1=S	n	n	n	n
COCCCNC(=O)c1cnc2c(-c3ccc(F)cc3)c(C)nn2c1C	x	n	n	x
Cc1c(C(=O)NCC2CCCO2)oc2ccc(S(=O)(=O)N3CC(C)CC(C)C3)cc12 (configuration not stated)	n	n	u	n
Cc1c(Cl)cccc1Nc1nn2c(=O)c3ccc(C(=O)NCCC4=CCCCC4)cc3nc2s1	x	n	u	x
CCOC(=O)c1cc(-c2ccc(C)cc2)n(CCC(=O)Nc2cc(Cl)ccc2C)c1C	x	n	n	n
CC[C@H]1OC(=O)[C@H](C)C(=O)[C@H](C)[C@@H](OC2O[C@H](C)C[C@H](N(C)C)[C@@H]2O)[C@@](C)(OC)C[C@@H](C)C(=O)[C@@H](C)C2N(CCCCn3cnc(-c4cccnc4)c3)C(=O)O[C@@]21C (some centres not stated)	x	x	x	n
COc1cccc(C(=O)Nc2ccc(S(=O)(=O)N(Cc3ccccc3)c3ccccc3)cc2)c1	x	n	u	x
CC1CC(C)CN(C(=O)c2cccc(S(=O)(=O)NCc3ccccc3)c2)C1 (configuration not stated)	n	n	u	n
Cc1cccc(C)c1NC(=O)c1nc(SC(C)C)ncc1Cl	x	45	u	x
CC(C)(Oc1ccc(Cl)cc1)C(=O)NC1CCN(Cc2ccccc2)CC1	-82	n	8.9µM	n
CN1CCN(C(=O)CN2C(=O)NC(C)(c3ccc4ccccc4c3)C2=O)CC1 (configuration not stated)	n	n	n	n
COc1cccc(NC(=O)c2ccc(NCCCN3CCC(C)CC3)c([N+](=O)[O-])c2)c1	-54	n	u	n
CC1(C)COC2(OC1)C(=O)N(CN1CCOCC1)c1ccccc12	n	n	n	n
Clc1cccc(N2CCN(Cc3ccc(Br)o3)CC2)c1	-60	n	u	n
COc1ccc(C(=O)Nc2ccc(-c3n[nH]c(=S)o3)cc2)cc1OC	n	n	n	n
CCOc1cc(C(=O)NCC(C)(C)CNC(=O)c2cc(OCC)c(OCC)c(OCC)c2)cc(OCC)c1OCC	n	n	10µM	n
COc1cc2c(cc1Cl)/C(=C\CCN(C)C)c1ccccc1S2	-92.4	n	10µM	n
CCc1c(C)sc2c1CCN(Cc1cccc(F)c1)C2c1ccccc1 (configuration not stated)	x	n	u	x
COc1ccccc1Cc1c(-c2ccco2)nc2cc(C)c(Br)c(C)n12	-106.7	n	u	n
COc1ccc(Cl)cc1NC(=O)c1cc2c(=O)n3ccccc3nc2s1	x	n	n	x
O=C(NCC(=O)N1CCN(c2cccc(Cl)c2)CC1)c1ccc(Br)o1	n	n	u	n
Cc1ccc(C(=O)Nc2ccc(-n3c(C)nc4ccccc4c3=O)cc2)cc1[N+](=O)[O-]	x	n	u	x
CCC1CCCCN1C(=O)COC(=O)c1n[nH]c2ccccc12 (configuration not stated)	n	n	u	n
CCOC(=O)c1c(NC(C)=O)sc2c(OCCN(CC)CC)c(Br)ccc12	n	n	n	n
SMILES	DRD3 antagonist	D3 ag	GLP1R inv ag	GLP-1R agonist
COCCNC(=O)C1c2ccccc2C(=O)N(CCOC)C1c1ccc(F)cc1 (configuration not stated)	n	n	n	n
Clc1ccc(OCCn2ccnc2)c(Br)c1	u	n	n	n
COc1ccc(/C=C/C(=O)NC(=S)Nc2ccc(S(=O)(=O)Nc3nccnc3OC)cc2)cc1	-62	n	n	n
OC1(Cc2cc(-c3ccccc3)no2)CCN(CCCc2ccccc2)CC1	-75	n	u	n
NC(c1ccc(F)c(F)c1)c1nc(-c2cc(F)cc(F)c2)cs1 (configuration not stated)	-72.0	n	n	n
Cc1onc(-c2c(F)cccc2Cl)c1C(=O)OCC(=O)c1c[nH]c2ccccc12	n	n	8.9µM	n
Fc1cccc(NCc2cccn2-c2nnc(N3CCOCC3)s2)c1	x	n	n	n
O=C(Nc1ccc(Cl)cc1N1CCOCC1)C1CCCO1 (configuration not stated)	n	n	n	n
COc1ccccc1N1CCN(CCCn2c(=S)[nH]c3ccccc3c2=O)CC1	-109	n	u	n
Cc1c(C(=O)N2CCCCCC2)c(S(=O)(=O)Nc2cccc(C#N)c2)c(C)n1C	x	n	n	x
CN(C)c1cccc(C(=O)OCC(=O)Nc2ccccc2-c2ccccc2)c1	n	n	n	n
O=[N+]([O-])c1ccc(C=NN2CCCCCC2)cc1	n	n	11µM	n
